# Results taken from PubChem BioAssay AID485360 (National Center for Advancing Translational Sciences (NCATS), 2010).
# Screen size: about 230,000 compounds; about 1,500 (0.65%) were called active. Not shown: some 3% with an inconclusive outcome. Calls come from the whole dose curve; as a rule, active = well fitted inhibition curve with a large enough effect; inconclusive = small, poorly fitted or top-dose-only effect; inactive = no such curve, though single readings can be large or run the other way. The full list was thinned out, with actives kept by preference.
# Target: Lethal(3)malignant brain tumor-like protein 1 (Homo sapiens) (UniProt Q9Y468)
# Sequence (Q9Y468 whole entry, looked up): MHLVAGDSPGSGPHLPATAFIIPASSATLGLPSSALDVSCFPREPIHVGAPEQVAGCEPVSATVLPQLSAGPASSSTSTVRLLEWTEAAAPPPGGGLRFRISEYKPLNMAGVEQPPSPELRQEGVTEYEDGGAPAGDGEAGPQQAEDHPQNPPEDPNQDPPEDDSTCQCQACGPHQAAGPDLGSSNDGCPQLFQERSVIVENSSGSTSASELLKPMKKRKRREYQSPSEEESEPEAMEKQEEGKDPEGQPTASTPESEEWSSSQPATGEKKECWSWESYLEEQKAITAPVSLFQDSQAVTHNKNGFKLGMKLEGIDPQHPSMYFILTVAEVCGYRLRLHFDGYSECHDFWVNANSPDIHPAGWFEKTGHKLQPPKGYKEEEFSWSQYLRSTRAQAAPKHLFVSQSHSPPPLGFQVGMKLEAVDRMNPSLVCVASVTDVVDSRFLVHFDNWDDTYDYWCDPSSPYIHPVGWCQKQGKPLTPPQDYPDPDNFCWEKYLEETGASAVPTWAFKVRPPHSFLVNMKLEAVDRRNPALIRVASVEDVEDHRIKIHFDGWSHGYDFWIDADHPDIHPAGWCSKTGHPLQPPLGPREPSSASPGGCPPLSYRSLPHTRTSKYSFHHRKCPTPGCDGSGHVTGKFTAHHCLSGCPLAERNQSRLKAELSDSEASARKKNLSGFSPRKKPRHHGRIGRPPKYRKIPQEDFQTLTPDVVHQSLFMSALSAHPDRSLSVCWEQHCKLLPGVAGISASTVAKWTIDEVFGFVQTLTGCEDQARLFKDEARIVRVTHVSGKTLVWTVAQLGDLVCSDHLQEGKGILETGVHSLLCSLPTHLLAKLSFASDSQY
# Experiment: qHTS Assay for the Inhibitors of L3MBTL1; note: nearly all actives have a fitted effect of over 60% in size
# Conditions: AlphaScreen L3MBTL1–H3K9me1 peptide binding; series mostly up to 57.1 µM; activity, negative = inhibition: at the top concentration
# How it was run: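 First, the protein-peptide complex forms for 30 min at room temperature (L3MBTL1 50 nM, biotinylated H3K9me1 peptide 75 nM). Next, compounds are pin-transferred and incubated 30 min. Finally, AlphaScreen beads are added and read after 30 min.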
# % is set by controls: 0 for no effect and ±100 for the full control effect; potency is the fitted concentration of half-maximal effect.
SMILES,"activity, negative = inhibition",Potency
COCCCn1c2nc3ccccc3nc2c2c(=O)n(Cc3ccc(Cl)cc3)c(C)nc21,-4.25% (inactive),
CCN(CC)C(CNC(=O)CSc1nnnn1-c1cccc(F)c1)c1ccco1 (stereo not drawn),-4.2% (inactive),
COc1cc(OC)cc(C(=O)OCC(=O)Nc2ccc(F)cc2F)c1,1.96% (inactive),
CCOc1cc(/C=N/O)cc(Br)c1OC,-1.13% (inactive),
Oc1ccc2ccccc2c1N=Nc1nccs1,,3.98 µM (active)
COc1ccc(C(=O)CSc2nnc(COc3ccccc3)n2Cc2ccco2)cc1,-15.6% (inactive),
Cc1cccc(N=C2SC(C)CN2C(=O)CN2C(=O)NC3(CCCC3)C2=O)c1 (stereo not drawn),-0.37% (inactive),
Cc1cc(C(=O)N/N=C/c2cc([N+](=O)[O-])cc(C)c2O)n[nH]1,,22.4 µM (active)
CC(=O)c1c(C)[nH]c(C(=O)COc2ccc3c(C)cc(=O)oc3c2)c1C,-3.35% (inactive),
COc1ccc(OCCCC(=O)Nc2cccc(S(=O)(=O)N3CCCCCC3)c2)cc1,-10.2% (inactive),
CC(=O)N(O)CCCCCNC(=O)CCC(=O)N(O)CCCCCNC(=O)CCC(=O)N(O)CCCCCNC(=O)CCC(=O)O,19.9% (inactive),
CC(NC(=O)c1ccccc1C(=O)O)c1ccc(-n2ccnc2)cc1 (stereo not drawn),-1.91% (inactive),
COc1ccc(-c2nnc(SC(C)C(=O)NC3CC3)o2)cc1 (stereo not drawn),-1.06% (inactive),
O=C(COC(=O)c1ccc(O)cc1)Nc1nccs1,-4.2% (inactive),
O=C(COC(=O)CSc1ccccc1)Nc1ccc(F)cc1F,5.2% (inactive),
CC(C)(C)c1cc(C(=O)N/N=C/c2ccc([N+](=O)[O-])s2)n[nH]1,8.1% (inactive),
COc1cc2c(-c3ccc4c(c3)OCO4)c(-c3ccsc3)oc(=O)c2cc1OC,-2.19% (inactive),
O=C(COC(=O)COc1cc(Cl)c(Cl)cc1Cl)NC1CC1,-1.35% (inactive),
Cn1cccc1/C=C1\SC(=O)N(CC(=O)Nc2ccc(F)cc2)C1=O,8.81% (inactive),
Cc1cc(C=O)c(C)n1-c1ccc(NC2CCCCC2)c([N+](=O)[O-])c1,,15.8 µM (active)
O=C(CCC1CCCCC1)Nc1cc(C(F)(F)F)ccc1N1CCOCC1,16.3% (inactive),
CCOc1ccc(C(=O)Nc2ccncc2)cc1,5.87% (inactive),
COc1ccc(Cc2nnc(NC(=O)Cc3cccs3)s2)cc1,,4.47 µM (active)
CCc1nnc(NC(=O)Cc2cccs2)s1,1.52% (inactive),
N#CCN(C(=O)COC(=O)C1CC2CCCC(C1)C2=O)c1ccccc1 (stereo not drawn),28.5% (inactive),
CC[C@]12c3[nH]c4ccc(OC)cc4c3CCN1C(=O)C(CC(=O)NCCN1CCOCC1)C[C@@H]2C(=O)N1CCN(C(=O)C2CC2)CC1 (stereo partly drawn),-0.659% (inactive),

SMILES,"activity, negative = inhibition",Potency
O=S(=O)(c1ccccc1)N1CCC(c2ccccc2)CC1,17.6% (inactive),
CCCCOC(=O)Nc1nnc(CC(=O)NCc2ccccc2)s1,4.96% (inactive),
Cc1nc2ccccc2c(=O)n1Cc1ccc([N+](=O)[O-])cc1,-2.52% (inactive),
CCOC(=O)[C@@H]1[C@H]2COc3cc(OC)ccc3[C@@H]2N2C(=O)N(c3cccc(C)c3)C(=O)[C@@]12C,4.3% (inactive),
O=c1[nH]c(N2CCOCC2)nc2ccccc12,6.39% (inactive),
CC(C)c1ccc(Nc2ncccc2C#N)cc1,20.4% (inactive),
COc1ccc(Cc2nnc(NC(=O)c3ccc(OC)cc3OC)s2)cc1,1.66% [at 2.29 µM] (inactive),
Cc1cc(=O)[nH]c(Nc2cccc(Br)c2)n1,2.09% (inactive),
CCCCN(C(=O)CCNC(=O)NC12CC3CC(CC(C3)C1)C2)c1c(N)n(CCCC)c(=O)[nH]c1=O,20.7% (inactive),
Cc1ccsc1C(=O)N/N=C/c1ccc([N+](=O)[O-])cc1,-0.894% (inactive),
COc1ccc(S(=O)(=O)N2CCCCC2)cc1NC(=O)COc1ccccc1,3.21% (inactive),
Cc1ccccc1NC(=S)NC(=O)Cc1ccc(Cl)cc1,0.475% (inactive),
O=C(N/N=C/C=C/c1ccco1)c1cccs1,,31.6 µM (active)
O=C(O)c1cccc(N2C(=O)Nc3ccccc3N2O)c1,11.3% (inactive),
CC(C)(C)NS(=O)(=O)NC(=O)C1=C(N2CCCC2)COC1=O,1.12% (inactive),
CSc1nnc(SCc2nc3sc(C(=O)O)c(C)c3c(=O)[nH]2)s1,,3.16 µM (active)
O=C(COc1coc(CN2CCN(c3ccccc3)CC2)cc1=O)N1CCc2ccccc21,-1.38% (inactive),
CC(OC(=O)c1ccc([N+](=O)[O-])cc1)C(=O)NCC1CCCCC1 (stereo not drawn),32.7% (inactive),
C=C1c2c(Cl)ccc(O)c2C(O)=C2C(=O)[C@]3(O)C(O)=C(C(N)=O)C(=O)[C@@H](N(C)C)[C@@H]3[C@@H](O)C12 (stereo partly drawn),,0.447 µM (active)
O=C(NCc1ccccn1)c1ccc2nc(-c3ccco3)c(-c3ccco3)nc2c1,,3.55 µM (active)
O=[N+]([O-])c1cccc(/C([O-])=C(/C(=S)Nc2ccccc2F)[n+]2ccccc2)c1,-10.3% (inactive),
CCNC(=O)N(CC)C[C@H]1N[C@@](CC)(C(=O)OC)[C@H]2C(=O)N(Cc3ccccc3)C(=O)[C@@H]12,4.58% (inactive),
CCCc1nc2c(c(=O)c3ccccc3n2C)c(=O)n1-c1cc(C)cc(C)c1,1.93% (inactive),
CN(C(=O)CSc1nnc(-c2ccc(C(C)(C)C)cc2)n1C)C1CCS(=O)(=O)C1 (stereo not drawn),-6.6% (inactive),
CCOCCOC(=O)C1=C(C)NC(=O)NC1c1ccc2c(c1)OCO2 (stereo not drawn),2.78% (inactive),
O=C1c2ccccc2C(=O)c2c1cccc2N1CCN(Cc2ccccc2)CC1,,14.1 µM (active)

SMILES,"activity, negative = inhibition",Potency
CCCn1c(C)cc(/C=C(\C#N)C(=O)OCC(=O)N(C)c2c(N)n(Cc3ccccc3)c(=O)[nH]c2=O)c1C,-5.67% (inactive),
COC(=O)[C@]1(C)CCC[C@@]2(C)C3CC[C@]4(OC(C)=O)C[C@@]3(CCC21)CC4=NO (stereo partly drawn),-4.36% (inactive),
CCOC(=O)N1CCN(C(=O)C(C)NC(=O)c2ccco2)CC1 (stereo not drawn),4.15% (inactive),
c1ccc(CSc2nnc(-c3ccco3)c(-c3ccco3)n2)cc1,,7.94 µM (active)
Cc1cc(C(=O)COc2ccccc2Cl)c(C)n1C1CC1,-9.04% (inactive),
Cc1ccc(S(=O)(=O)CCC(=O)OCC(=O)NCCc2ccc(S(N)(=O)=O)cc2)cc1,31.3% (inactive),
COc1ccc(CCNC(=S)N2CCN(S(=O)(=O)c3ccc(F)cc3)CC2)cc1,-0.143% (inactive),
Cc1cc([N+](=O)[O-])ccc1NC(=O)c1ccc(NC(=O)C(C)C)cc1,-0.242% [at 11.4 µM] (inactive),
Nc1ccc(Nc2cc(O)c3ncccc3c2)cc1,,11.2 µM (active)
CC(OC(=O)CNC(=O)c1ccc(Cl)c([N+](=O)[O-])c1)C(=O)NCc1ccco1 (stereo not drawn),-1.26% (inactive),
Cc1ccc(C2(C)NC(=O)N(CC(=O)N3CC(=O)Nc4ccccc43)C2=O)cc1 (stereo not drawn),7.53% (inactive),
COC(=O)c1ccc(CNC(=O)c2ccc(S(=O)(=O)N3CCCCCC3)cc2)cc1,-4.44% (inactive),
COc1ccc2nc3n(c(=O)c2c1)-c1cc(C)ccc1C(=O)NC3Cc1ccc(O)cc1 (stereo not drawn),-4.33% (inactive),
CC1(C)Cc2c(C#N)c(SCc3nc4ccccc4[nH]3)nc(N3CCOCC3)c2CO1,2.75% (inactive),
COc1ccccc1C(CNC(=O)c1cccc(S(=O)(=O)Nc2ccc(F)cc2)c1)N(C)C (stereo not drawn),-4.55% (inactive),
COc1cc(C=NNC(=O)c2cccnc2)ccc1OC(=O)c1ccccc1F,7.91% (inactive),
Cc1ccc(NC(=O)CCNC(=O)c2ccc([N+](=O)[O-])cc2)cc1S(=O)(=O)N1CCOCC1,10.5% (inactive),
C=CCOc1c(Br)cc(/C=N\n2nnnc2N)cc1OC,0.799% (inactive),
CCOc1ccc(NC(=O)c2ccc(NC(=O)COC(=O)c3ccc(NC(=O)CC#N)cc3)cc2)cc1,,1.58 µM (active)
CCC(CO)Oc1cc(NC(=O)c2cccc3ccccc23)c2ncn(C(C)C)c2c1 (stereo not drawn),-4.07% (inactive),
CCCCN1C(=O)C(C)=C(C)C1OCCc1ccc(OC)c(OC)c1 (stereo not drawn),0.955% [at 2.29 µM] (inactive),
COc1ccc(NC(=O)Nc2cccc3cccnc23)cc1,2.33% (inactive),
CC(=O)c1c(C)n(-c2ccc(C)cc2)c2ccc(O)cc12,0.558% (inactive),
CC1(c2ccccc2)NC(=O)N(CC(=O)N2CC(=O)Nc3ccccc32)C1=O (stereo not drawn),-2.19% (inactive),
CC(C)(C)OC(=O)NCCCCCNC(=O)c1[nH]cnc1C(=O)Nc1nccs1,,28.2 µM (active)
Cn1cc[n+](C)c1COc1ccc(C=O)cc1,3.68% (inactive),
